PubChem BioAssay
Calls of active or inactive are those of the source. The rule behind the calls is not given here.

molecular target: Pantothenate synthetase (Mycobacterium tuberculosis (strain ATCC 25618 / H37Rv)) (UniProt P9WIL5); assay: Coupled enzyme confirmation of inhibitors against recombinant Mtb PanC (AID 375); conditions: coupled enzyme assay; at 10 µM, hits give high values;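 note: 0% = full reaction with vehicle and 100% = no enzyme background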
Sequence (P9WIL5 whole entry, looked up): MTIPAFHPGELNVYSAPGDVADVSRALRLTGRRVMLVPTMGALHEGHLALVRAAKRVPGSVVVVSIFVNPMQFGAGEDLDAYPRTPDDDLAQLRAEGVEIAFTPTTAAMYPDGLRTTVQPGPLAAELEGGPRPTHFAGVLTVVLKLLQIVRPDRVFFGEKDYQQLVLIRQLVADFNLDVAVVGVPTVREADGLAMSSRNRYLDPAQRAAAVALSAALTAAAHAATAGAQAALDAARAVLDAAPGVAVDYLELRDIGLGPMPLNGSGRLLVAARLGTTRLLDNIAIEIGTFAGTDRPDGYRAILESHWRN

**Q.** `C1COC(NC(C2CC2)C2CC2)=N1` was tested. Which inhibition did it give?
**A.** Its inhibition is 4% (inactive).

**Q.** With `Cn1c(C(=O)NCC2CCCO2)cc2c(=O)n(C)c3ccccc3c21` (stereo not given) as the compound, how does the inhibition read?
**A.** Its inhibition is 0% (inactive).

**Q.** For `C/C=C/COC(=O)c1[nH]c2c(c1C)C(=O)CC(c1ccc(N(C)C)cc1)C2` (stereo not given), which inhibition is on record?
**A.** Its inhibition is 1% (inactive).

**Q.** Which inhibition does the source give for `CN(C)c1ccc(O)c2c1CC1CC3[C@@H](N(C)C)C(=O)C(C(N)=O)=C(O)[C@]3(O)C(=O)C1=C2O` (stereo not given in full) here?
**A.** The inhibition was 0% (inactive).

**Q.** Which inhibition does the source give for `COc1ccccc1Cn1nnc2c(=O)[nH]c(C3CCN(C(=O)c4ccccc4Cl)CC3)nc21` here?
**A.** Its inhibition is 0% (inactive).

**Q.** Which inhibition does the source give for `CNC(=O)Oc1ccc2c(c1)[C@]1(C)CCN(C)[C@@H]1N2C` here?
**A.** The inhibition was 4% (inactive).

**Q.** With `CC(=O)O[C@H]1CSC[C@H]1NC(=O)c1ccccc1` as the compound, how does the inhibition read?
**A.** Its inhibition is 0% (inactive).

**Q.** How did the inhibition turn out when `CC1(C)CC(=O)C(C(=O)CCCCC(=O)C2C(=O)CC(C)(C)CC2=O)C(=O)C1` was run?
**A.** The inhibition was 0% (inactive).

**Q.** `CCC(C)(C)n1nnnc1C(c1ccccc1OC)N1CCSCC1` (stereo not given) was tested. Which inhibition did it give?
**A.** The inhibition was 5% (inactive).

**Q.** For `COCCCNC(=O)CCn1c(=O)c2ccccc2n(CC(=O)Nc2ccc(C)cc2C)c1=O`, which inhibition is on record?
**A.** Its inhibition is 0% (inactive).

**Q.** With `Cc1nc2sc(C(c3ccccc3)N3CCN(c4ccccc4F)CC3)c(O)n2n1` (stereo not given) as the compound, how does the inhibition read?
**A.** The inhibition was 0% (inactive).

**Q.** Which inhibition does the source give for `COc1cc2c(cc1OC)CN(C(=O)CSc1nc3[nH]ncc3c(=O)n1-c1ccccc1)CC2` here?
**A.** Its inhibition is 2% (inactive).

**Q.** How did the inhibition turn out when `CC(C)(C)n1ncc2c(=O)n(CC(=O)c3ccccc3)cnc21` was run?
**A.** The inhibition was 0% (inactive).

**Q.** `CSc1cccc(NC(=O)C2CCCN2S(=O)(=O)c2ccc3c(c2)CCC(=O)N3)c1` (stereo not given) was tested. Which inhibition did it give?
**A.** Its inhibition is 0% (inactive).

**Q.** For `CC[N+](C)(C)c1cccc(O)c1`, which inhibition is on record?
**A.** Its inhibition is 0% (inactive).

**Q.** How did the inhibition turn out when `COc1ccc(N(CC(=O)N2c3ccccc3CC2C)S(=O)(=O)c2c(C)noc2C)cc1` (stereo not given) was run?
**A.** The inhibition was 7% (inactive).

**Q.** How did the inhibition turn out when `COc1ccc(C2=Nn3c(nnc3-c3ccccc3)SC2)cc1OC` was run?
**A.** The inhibition was 0% (inactive).

**Q.** Which inhibition does the source give for `CN(c1ccccc1C(=O)NCC1CCCO1)S(C)(=O)=O` (stereo not given) here?
**A.** Its inhibition is 2% (inactive).

**Q.** `CCN1CCN(Cc2ccc(NC(=O)Nc3ccccc3)cc2)CC1` was tested. Which inhibition did it give?
**A.** The inhibition was 1% (inactive).

**Q.** How did the inhibition turn out when `CCOc1ccc(CNc2ccc3c(c2)ncn3C)cc1` was run?
**A.** Its inhibition is 0% (inactive).

**Q.** Which inhibition does the source give for `COC(=O)c1ccc(N2C(=O)CC(N3CCN(C(=O)c4ccco4)CC3)C2=O)cc1` (stereo not given) here?
**A.** Its inhibition is 0% (inactive).

**Q.** How did the inhibition turn out when `Cc1cccc(NC(=O)c2ccc(S(=O)(=O)N(C)C)cc2)n1` was run?
**A.** Its inhibition is 0% (inactive).

**Q.** `CSc1oc(-c2ccccc2)nc1S(=O)(=O)c1ccc(F)cc1` was tested. Which inhibition did it give?
**A.** Its inhibition is 0% (inactive).

**Q.** With `COC(=O)Nc1ccc(C)cc1NC(=O)OC` as the compound, how does the inhibition read?
**A.** Its inhibition is 2% (inactive).

**Q.** How did the inhibition turn out when `Brc1c(NC2=NCCN2)ccc2nccnc12` was run?
**A.** Its inhibition is 0% (inactive).

**Q.** How did the inhibition turn out when `COC(=O)Cn1c(C)nc2c(sc3nc(C)cc(C)c32)c1=O` was run?
**A.** The inhibition was 3% (inactive).

**Q.** With `Cc1nn(Cc2ccccc2)c(C)c1NC(=O)c1cc(-c2ccco2)on1` as the compound, how does the inhibition read?
**A.** The inhibition was 3% (inactive).

**Q.** For `CCOC(=O)C(CC)(CCC(=O)O)c1csc(N)n1` (stereo not given), which inhibition is on record?
**A.** The inhibition was 0% (inactive).

**Q.** For `CCCn1c(SCC(=O)N2CCc3ccccc3C2)nc2c1c(=O)n(C)c(=O)n2C`, which inhibition is on record?
**A.** The inhibition was 1% (inactive).

**Q.** For `CCCOc1ccccc1NC(=O)c1ccc(N)cc1`, which inhibition is on record?
**A.** Its inhibition is 3% (inactive).

**Q.** With `C=CCN1C(=O)CS/C1=N/c1nccs1` as the compound, how does the inhibition read?
**A.** The inhibition was 0% (inactive).

**Q.** How did the inhibition turn out when `COc1ccc(CCNc2oc(-c3ccccc3OC)nc2C#N)cc1` was run?
**A.** Its inhibition is 2% (inactive).

**Q.** With `Cc1nn(C)c(C)c1CN(C)C(=O)c1cc2nc(-c3ccco3)cc(C(F)(F)F)n2n1` as the compound, how does the inhibition read?
**A.** Its inhibition is 0% (inactive).

**Q.** For `C=CCSc1nnc2n(-c3ccccc3OC)c(=O)c3c4c(sc3n12)CCC4`, which inhibition is on record?
**A.** Its inhibition is 0% (inactive).

**Q.** Which inhibition does the source give for `COC(=O)c1ccc(CSc2nnc(-c3ccncc3)o2)o1` here?
**A.** The inhibition was 0% (inactive).

**Q.** `CCOC(=O)N1CCC(NC(=O)Cn2cc3c(n2)CCC(C)C3)CC1` (stereo not given) was tested. Which inhibition did it give?
**A.** Its inhibition is 0% (inactive).

**Q.** `O=C(CCCC(=O)OCC(=O)NC1CCCC1)Nc1ccccn1` was tested. Which inhibition did it give?
**A.** Its inhibition is 4% (inactive).

**Q.** Which inhibition does the source give for `C=CCc1ccccc1OCC(O)CN1CCN(Cc2ccc3c(c2)OCO3)CC1` (stereo not given) here?
**A.** The inhibition was 5% (inactive).

**Q.** Which inhibition does the source give for `O=C(Nc1ncc2c(n1)CC(c1ccccc1)CC2=O)c1ccco1` (stereo not given) here?
**A.** The inhibition was 3% (inactive).

**Q.** Which inhibition does the source give for `CCOC(=O)c1ccc(NS(=O)C23CC4CC(CC(C4)C2)C3)cc1` (stereo not given) here?
**A.** Its inhibition is 8% (inactive).
